Measured values: the supplement of paper PMC10338343
± gives the standard deviation.

Key:
[1] = tested on: MILI (PIWIL2) piRISC loaded with L1MC piRNA (26 nt); test: pre-steady-state target cleavage rate (min^-1); guide: L1MC piRNA 5'p-UAACUAAAUACUAUGCAAGCUGUAGG; higher = faster piRNA-guided slicing of the target
In short: (§1)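 The method was Cleave-'n-Seq, in which uncleaved targets from a transcribed, DNA-blocked target RNA library were sequenced after exposure to active affinity-purified piRISC carrying one synthetic guide, with or without GTSF1 partner protein. Reactions contained 0.1 nM library, 1 nM piRISC and, where present, 500 nM GTSF1 in HEPES–potassium acetate buffer at 33 °C for 0–8 or 0–960 min. Reads were normalised to depth and to weakly complementary targets, three trials were pooled, and k3 was capped at 0.0001 min^-1. The pre-steady-state cleavage rate came from a burst-and-steady-state fit.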

[2] = tested on: EfPiwi piRISC loaded with L1MC piRNA (26 nt); test: pre-steady-state target cleavage rate (min^-1); auxiliary factor: 500 nM Ephydatia muelleri Gtsf1; guide: L1MC piRNA 5'p-UAACUAAAUACUAUGCAAGCUGUAGG; MIWI and MILI are mouse PIWI proteins and EfPiwi is from a freshwater sponge; tags in brackets are library labels; higher = faster piRNA-guided slicing of the target
In short: as §1

[3] = auxiliary factor: 500 nM mouse GTSF1
[4] = auxiliary factor: none (no GTSF1)

Sequence	pre-steady-state target cleavage rate [1, 3]	pre-steady-state target cleavage rate [1, 4]	pre-steady-state target cleavage rate [2]
UCCUGGUACAGCUUGCAUAGUAUUUUAGUUA	0.183 ± 0.021	0.0144 ± 0.0062	0.00849 ± 0.0042
UCCUGGUUCACCUUGCAUAGUAUUUAGUUA	0.128 ± 0.022	0.00513 ± 0.0027	0.0052 ± 0.0033
UCCUGGAUGUUCUUGCAUAGUAUUUAGUUA	0.0709 ± 0.01	0.0115 ± 0.003	0.173 ± 0.068
UCCUGCGACAGCUUGCAUAGUAUUUAGUUA	0.298 ± 0.016	0.00828 ± 0.0026	0.0339 ± 0.0075
UCCUCCAACUGCUUGCAUAGUAUUUAGUUA	0.256 ± 0.017	0.00659 ± 0.0019	0.0183 ± 0.0064
UCCUGGAUCAGCUUGCAUAGUAUCUAGUUA	0.205 ± 0.02	0.00466 ± 0.0024	0.0167 ± 0.005
UCCUGGAACAGCUUGCAUAGUAGUUAGUUA	0.138 ± 0.018	0.00378 ± 0.0026	0.00926 ± 0.0027
UCCUCCUACAGCUUGCUUAGUAUUUAGUUA	0.275 ± 0.015	0.00811 ± 0.0021	0.0424 ± 0.012
UCCUGCUUGAGCUUGCAUAGUAUUUAGUUA	0.22 ± 0.019	0.00599 ± 0.0022	0.00861 ± 0.0024
UCCUGGAACAGCUUGCAAAGUAUUUAGUAA	0.158 ± 0.022	0.00401 ± 0.0024	0.00293 ± 0.0022
UCCUGCUACAACUUGCAUAGUAUUUAGUUA	0.247 ± 0.023	0.00739 ± 0.0024	0.00776 ± 0.0029
UCCUCCUACAGCUUGCAUAAUAUUUAGUUA	0.292 ± 0.026	0.00352 ± 0.0022	0.00664 ± 0.0024
UCCUGGAUGUGCAUUGCAUAGUAUUUAGUUA	0.182 ± 0.023	0.0119 ± 0.0039	0.0129 ± 0.0042
UCCUGGAUGAGCUUGCAUUGUAUUUAGUAA	0.127 ± 0.021	0.00311 ± 0.0025	0.00311 ± 0.0025
